Assay [1] is described as follows: NCI Yeast Anticancer Drug Screen. Data for the rad50 strain (AID 155).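 Also: 0% = growth of vehicle-only cultures of the same strain.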 The note with it: S. cerevisiae rad50 strain growth inhibition, active compounds read high. Put shortly:
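Yeast carrying a defined DNA repair defect were exposed to test compounds, and growth was compared with vehicle-treated controls to give percent inhibition.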

Assay [2] in a line: NCI Yeast Anticancer Drug Screen. Data for the mec2-1 strain (AID 157). Conditions: S. cerevisiae mec2-1 strain, active compounds read high. The method in brief: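 Strain: mec2-1 (DNA repair/cell cycle alteration). Compound exposure, then growth measured; inhibition expressed relative to vehicle.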
A short description of assay [3]: NCI Yeast Anticancer Drug Screen. Data for the sgs1 mgt1 strain (AID 161).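 Also: 0% = growth of cultures given vehicle only.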 The note with it: S. cerevisiae sgs1 mgt1 strain, active compounds read high. The method in brief: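 Mutant yeast exposed to compound; growth scored against vehicle-only wells.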
Assay [4] is described as follows: NCI Yeast Anticancer Drug Screen. Data for the cln2 rad14 strain (AID 165).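 Also: 0% = growth equal to vehicle treated cultures.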 Conditions: S. cerevisiae cln2 rad14 strain, active compounds read high. Put shortly:
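Compounds are applied to the cln2 rad14 yeast strain, and growth is then compared with that of vehicle-treated cultures to give inhibition.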

Assay [5] can be described thus: NCI Yeast Anticancer Drug Screen. Data for the bub3 strain (AID 167). The note with it: S. cerevisiae bub3 mutant strain, active compounds read high. Put shortly:
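Compounds were applied to a genetically altered yeast strain carrying a cell-cycle control defect. Growth inhibition was scored against vehicle-treated controls.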

Assay [6] in a line: NCI Yeast Anticancer Drug Screen. Data for the mlh1 rad18 strain (AID 175). The note with it: S. cerevisiae mlh1 rad18 strain growth inhibition, active compounds read high. Put shortly: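 Read-out is yeast growth inhibition, calculated against vehicle-only controls. The compound was applied to a strain engineered with DNA damage repair alterations.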
The mark [7] stands for this setting: at 5.0 µM (retest, dose inferred, filed as 0.5).
Where [8] appears, read: at 50.0 µM (retest, dose inferred, filed as 5.0).

The panel holds about 79,000 compounds, 15% with a hit somewhere; the sample as a whole holds those more often. A number with no mark means an inactive call. The source made the active and inactive calls. Rule as the data show it: active = growth inhibition above about 70%; inactive = the rest.

In the case of `OCCC(CCN1CCOCC1)(c1ccccc1)C1(O)CCCC1` (configuration not stated), the growth inhibition was 3% in assay [1] (setting [7]); 3% in assay [1] (setting [8]); -2.95% in assay [1] (at 50.0 µM); 5% in assay [2] (setting [7]); 2% in assay [2] (setting [8]); 45.3% in assay [2] (at 50.0 µM). In addition, the growth inhibition in assay [3] (setting [7]) is 8%; in assay [3] (setting [8]), 3%; in assay [3] (at 50.0 µM), 74.4% (active); in assay [4] (setting [7]) it was 2%; in assay [4] (setting [8]), 2%; in assay [4] (at 50.0 µM), 71.2% (active). The growth inhibition is -3% in assay [5] (setting [7]); -4% in assay [5] (setting [8]); 61.4% in assay [5] (at 50.0 µM); -2% in assay [6] (setting [7]); -2% in assay [6] (setting [8]); 73.8% (active) in assay [6] (at 50.0 µM).
For `CCN(CC)CCCC(C)Nc1c2ccccc2nc2c(C)cc(Br)cc12` (configuration not stated), the growth inhibition in assay [1] (setting [7]) is 2%; in assay [1] (setting [8]), 72% (active); in assay [1] (at 50.0 µM) it was 58%; in assay [2] (setting [7]), 8%; in assay [2] (setting [8]), 61%; in assay [2] (at 50.0 µM), 39.5%. In addition, the growth inhibition in assay [3] (setting [7]) is 17%; in assay [3] (setting [8]), 76% (active); in assay [3] (at 50.0 µM), 63.1%; in assay [4] (setting [7]), 19%; in assay [4] (setting [8]), 66%; in assay [4] (at 50.0 µM), 91.2% (active). The growth inhibition is 17% in assay [5] (setting [7]); 71% (active) in assay [5] (setting [8]); 36.9% in assay [5] (at 50.0 µM); 8% in assay [6] (setting [7]); 69% in assay [6] (setting [8]); 50.1% in assay [6] (at 50.0 µM).
Consider `O=C(NCCNCCNCCNC(=O)c1cc(-c2ccccc2)nc2ccccc12)c1cc(-c2ccccc2)nc2ccccc12`, for which the growth inhibition in assay [1] (setting [7]) was -16%; in assay [1] (setting [8]), 57%; in assay [1] (at 50.0 µM), 98.7% (active); in assay [2] (setting [7]), -10%; in assay [2] (setting [8]) it was 63%; in assay [2] (at 50.0 µM), 99.2% (active). Further, the growth inhibition was -7% in assay [3] (setting [7]); 41% in assay [3] (setting [8]); 98.8% (active) in assay [3] (at 50.0 µM); 18% in assay [4] (setting [7]); 64% in assay [4] (setting [8]); 99% (active) in assay [4] (at 50.0 µM). Further, the growth inhibition is -25% in assay [5] (setting [7]); 86% (active) in assay [5] (setting [8]); 99.2% (active) in assay [5] (at 50.0 µM); -4% in assay [6] (setting [7]); 88% (active) in assay [6] (setting [8]); 99% (active) in assay [6] (at 50.0 µM).
On to `Cc1c(C)c(NC(=O)/C=C/C(=O)O)c(C)c(C)c1NC(=O)/C=C\C(=O)O`, for which the growth inhibition in assay [1] (setting [7]) is -14%; in assay [1] (setting [8]) it was 14%; in assay [1] (at 50.0 µM), 61.7%; in assay [2] (setting [7]), -6%; in assay [2] (setting [8]), 37%; in assay [2] (at 50.0 µM), 88.8% (active). Also, the growth inhibition in assay [3] (setting [7]) is -13%; in assay [3] (setting [8]) it was 11%; in assay [3] (at 50.0 µM) it was 89.9% (active); in assay [4] (setting [7]) it was 7%; in assay [4] (setting [8]), 11%; in assay [4] (at 50.0 µM), 42.2%. Moreover, the growth inhibition in assay [5] (setting [7]) was -4%; in assay [5] (setting [8]) it was 35%; in assay [5] (at 50.0 µM), 86.3% (active); in assay [6] (setting [7]), -31%; in assay [6] (setting [8]), 58%; in assay [6] (at 50.0 µM), 59.6%.
In the case of `O=C(c1ccccc1)C(Br)C(Br)c1ccc(Cl)c(Cl)c1` (configuration not stated), the growth inhibition was 67% in assay [1] (setting [7]); 96% (active) in assay [1] (setting [8]); -8.65% in assay [1] (at 50.0 µM); 69% in assay [2] (setting [7]); 98% (active) in assay [2] (setting [8]); 24.3% in assay [2] (at 50.0 µM). In addition, the growth inhibition in assay [3] (setting [7]) was 92% (active); in assay [3] (setting [8]), 97% (active); in assay [3] (at 50.0 µM) it was 60.1%; in assay [4] (setting [7]) it was 39%; in assay [4] (setting [8]), 97% (active); in assay [4] (at 50.0 µM) it was -16.2%. Moreover, the growth inhibition was 87% (active) in assay [5] (setting [7]); 98% (active) in assay [5] (setting [8]); 13.1% in assay [5] (at 50.0 µM); 73% (active) in assay [6] (setting [7]); 97% (active) in assay [6] (setting [8]); 77.8% (active) in assay [6] (at 50.0 µM).
In the case of `COC(=O)/C(=C/C=C(c1ccccc1)c1ccccc1)N(C(C)=O)C(C)=O`, the growth inhibition in assay [1] (setting [7]) is 0%; in assay [1] (setting [8]) it was 13%; in assay [1] (at 50.0 µM), 99.4% (active); in assay [2] (setting [7]), 2%; in assay [2] (setting [8]) it was 25%; in assay [2] (at 50.0 µM), 99.6% (active). Further, the growth inhibition in assay [3] (setting [7]) is 1%; in assay [3] (setting [8]), 67%; in assay [3] (at 50.0 µM), 99.6% (active); in assay [4] (setting [7]) it was 3%; in assay [4] (setting [8]) it was 7%; in assay [4] (at 50.0 µM) it was 99.4% (active). Besides, the growth inhibition is -1% in assay [5] (setting [7]); 11% in assay [5] (setting [8]); 99.7% (active) in assay [5] (at 50.0 µM); -3% in assay [6] (setting [7]); 39% in assay [6] (setting [8]); 99.6% (active) in assay [6] (at 50.0 µM).
For `Cn1c(=O)c2c(nnc(-c3ccccc3)[n+]2[O-])n(C)c1=O`, the growth inhibition in assay [1] (setting [7]) is -3%; in assay [1] (setting [8]), 46%; in assay [1] (at 50.0 µM), 99.5% (active); in assay [2] (setting [7]), -1%; in assay [2] (setting [8]) it was 97% (active); in assay [2] (at 50.0 µM) it was 99.7% (active). Moreover, the growth inhibition was 1% in assay [3] (setting [7]); 90% (active) in assay [3] (setting [8]); 99.7% (active) in assay [3] (at 50.0 µM); 2% in assay [4] (setting [7]); 43% in assay [4] (setting [8]); 99% (active) in assay [4] (at 50.0 µM). Moreover, the growth inhibition is -3% in assay [5] (setting [7]); 60% in assay [5] (setting [8]); 99.6% (active) in assay [5] (at 50.0 µM); -6% in assay [6] (setting [7]); 95% (active) in assay [6] (setting [8]); 99.6% (active) in assay [6] (at 50.0 µM).
Take `Cc1c(F)c(C)c(C(=O)O)c(C)c1F`: the growth inhibition in assay [1] (setting [7]) was 26%; in assay [1] (setting [8]) it was 99% (active); in assay [1] (at 50.0 µM), 99.4% (active); in assay [2] (setting [7]), 27%; in assay [2] (setting [8]), 98% (active); in assay [2] (at 50.0 µM) it was 99.5% (active). The growth inhibition is 20% in assay [3] (setting [7]); 99% (active) in assay [3] (setting [8]); 99.5% (active) in assay [3] (at 50.0 µM); 8% in assay [4] (setting [7]); 99% (active) in assay [4] (setting [8]); 99.2% (active) in assay [4] (at 50.0 µM). Moreover, the growth inhibition in assay [5] (setting [7]) is 11%; in assay [5] (setting [8]), 99% (active); in assay [5] (at 50.0 µM) it was 99.2% (active); in assay [6] (setting [7]), 27%; in assay [6] (setting [8]), 100% (active); in assay [6] (at 50.0 µM), 99.6% (active).
`CCOC(=O)Nc1cc2c(cc1Br)-c1ccccc1C2O` (configuration not stated): the growth inhibition in assay [1] (setting [7]) was -1%; in assay [1] (setting [8]), -3%; in assay [1] (at 50.0 µM), 10%; in assay [2] (setting [7]), -3%; in assay [2] (setting [8]) it was 12%; in assay [2] (at 50.0 µM), -5.6%. Moreover, the growth inhibition was -7% in assay [3] (setting [7]); 1% in assay [3] (setting [8]); 10.4% in assay [3] (at 50.0 µM); -2% in assay [4] (setting [7]); 27% in assay [4] (setting [8]); -2.85% in assay [4] (at 50.0 µM). Besides, the growth inhibition in assay [5] (setting [7]) was 68%; in assay [5] (setting [8]) it was 95% (active); in assay [5] (at 50.0 µM) it was 69.4%; in assay [6] (setting [7]), -2%; in assay [6] (setting [8]), 7%; in assay [6] (at 50.0 µM), 18.7%.
